# Experimental data reported in PubChem BioAssay (NCI).
# The panel holds about 83,000 compounds, 20% with a hit somewhere; the sample as a whole holds those more often.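 The test compound was applied at a single concentration to cells in 96-well plates for 48 hours, and percent growth was recorded.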 Values without a mark were called inactive. Calls of active or inactive are those of the source.
# Tested on: NCI-H226 lung
# Experiment: NCI-60 one-dose screen, 48 h (100 = growth as untreated, 0 = no growth, -100 = all killed)
# Details: 10 µM
# Method: Growth inhibition of the NCI-H226 human Non-Small Cell Lung tumor cell line is measured as a screen for anti-cancer activity. Cells are grown in 96 well plates and exposed to the test compound for 48 hours. Compounds are tested at a single concentration, which is 10^-5 M for most compounds. The reported endpoint is percent growth (GI% or GIPRCNT), where numbers from 0 - 100% represent growth inhibition, and numbers from -100% - 0 represent cell death. For example, a value of 40 represents 60% growth inhibition. A value of 0 means no net growth occurred over the course of the experiment. A value of -40 indicates 40% of cells at the beginning of the experiment died by the end of the experiment. A value of -100 means all cells are dead at the end of the experiment.
# NCI-60 Human Tumor Cell Lines Screen was performed using the standard one-dose NCI protocol, which is described in more detail at https://dtp.cancer.gov/discovery_development/nci-60/default.htm.
# Compounds with GIPRCNT values below 10 were considered active. Activity score was based on GIPRCNT using the following formula: […]
# Score is 0 for GIPRCNT values of 100 or above, 50 for GIPRCNT values of 0, and 100 for GIPRCNT values of -100.
row,Compound,growth
1,COC(=O)[C@]12CC[C@@H](C)[C@H](C)[C@@H]1C1=CC[C@@H]3[C@@]4(C)CC(=O)[C@H](O)[C@@](C)(CO)[C@@H]4C(=O)C[C@@]3(C)[C@]1(C)CC2,-5.55% (active)
2,CC(=O)OC1Oc2ccccc2-c2oc(=O)c(-c3cc(=O)oc4cc(O)ccc34)cc21 (stereo not given),91.5%
3,Cn1cnc([N+](=O)[O-])c1/C=C1\Oc2ccc(Cl)cc2C1=O,94.8%
4,c1ccc(OCCC[P+](c2ccccc2)(c2ccccc2)c2ccccc2)cc1,47.4%
5,COc1ccc(NC(=O)CCn2cnc3c(cc(-c4ccccc4)n3-c3ccccc3)c2=O)cc1,88.8%
6,CS(=O)(=O)Nc1ccc(OCc2nnc(-c3ccc(Cl)cc3)o2)c(F)c1,86.2%
7,COc1ccc(-c2nc(SCC(=O)c3ccc(Br)cc3)[nH]c(=O)c2C#N)cc1,98.1%
8,CCCCCCCOc1cccc(/C=C2/C(=O)N=C3SCCCN32)c1,64.5%
9,CC(=O)N(O)c1ccc(/C=C/c2ccccc2)cc1,-20.6% (active)
10,COc1cc(-c2cc(/C=C/C(C)=O)[nH]n2)cc(OC)c1OC,81.7%
11,COc1cccc(C(=O)NNc2nc(N3CCN(C4CCCCC4)CC3)nc(N3CCN(C(c4ccccc4)c4ccccc4)CC3)n2)c1,73.7%
12,O=C(CCl)N1c2ccccc2Sc2ccc3ccccc3c21,34.4%
13,C[C@H](NC(=O)[C@@H]1CSSC[C@@H](NC(=O)Cc2nc3ccccc3cc2O)C(=O)NCC(=O)N1C)c1ccccc1,104%
14,COc1ccc(Cn2cc3c(c2-c2cc(OC)c(OC)c(OC)c2)CCc2cnoc2-3)cc1[N+](=O)[O-],47.5%
15,COc1ccc(-c2[nH]ncc2-c2cc(OC)c(OC)c(OC)c2)cc1,58.7%
16,Cc1ccc2c3c(cccc13)-c1ccccc1C2=O,91.1%
17,O=C(O)c1cc(C(F)(F)F)cc(C(F)(F)F)c1,111%
18,NC1CCC(Nc2nc(NCc3ccc(-c4cccs4)nc3)c3ncn(C4CCCC4)c3n2)CC1 (stereo not given),-9.23% (active)
19,Cc1nc2cc(-n3c(-c4ccc(F)cc4)nc4ccccc4c3=O)ccc2n1Cc1ccccc1,3.55% (active)
20,CC(=O)CS(C)(=O)=O,101%

row,Compound,growth
1,O=CNc1c(Cl)cc2c(c1Cl)Cc1cc([N+](=O)[O-])ccc1-2,90.1%
2,COc1ccc(N2CCN(c3nc(-c4ccccc4)c(C#N)c(=O)[nH]3)CC2)cc1,107%
3,Cc1ccc2nc3[nH]c(=O)[nH]c(=O)c3c(N)c2c1,100%
4,Cc1ccc(-c2cc(C(=O)Nc3ccc(S(=O)(=O)N4CCCCC4)cc3)[nH]n2)c(O)c1,76.5%
5,COc1ccc2nc(-c3ccccc3)cc(C(C)=O)c2c1,87.6%
6,COc1cc(C(=O)n2nc(N)c3c(C)cc(C)nc32)cc(OC)c1OC,92.1%
7,COc1ccc(-c2cn[nH]c2-c2cc(OC)c(OC)c(OC)c2)cc1,56.7%
8,COc1ccc(/C=C(\c2cc(OC)c(OC)c(OC)c2)c2nnc(-c3cccs3)o2)cc1,92.5%
9,COc1ccc2oc(=O)cc(C(c3ccc[nH]3)c3ccc[nH]3)c2c1,7.92% (active)
10,Nc1cc(O)cc(O)c1,107%
11,Cc1ccc(NC(=O)/C=N/O)cc1C,53.2%
12,Cc1ccccc1[P+](Cc1ccccc1)(c1ccccc1)c1ccccc1,39.5%
13,C[C@]12CC[C@H]3[C@@H](CCC4=CC(=O)CC[C@@]43C)[C@@H]1CC[C@@H]2c1csc(N)n1,60.1%
14,CC(=O)O[C@H]1CC[C@@]2(C)[C@@H](CC[C@@H]3[C@@H]2CC[C@]2(C)C=C(C=O)C[C@@H]32)C1,119%
15,CCCCCCCCCCCCCCCC(=O)N1CCN(C)CC1,106%
16,COCCNCC(O)Cn1c2ccc(Cl)cc2c2cc(Cl)ccc21 (stereo not given),43.1%
17,Cc1ccc(-c2cc(-c3cccc(Nc4ccnc5cc(Cl)ccc45)c3)nc3nc(N)[nH]c(=O)c23)cc1,96.6%
18,Cc1cccc2c(Nc3ccc(NS(C)(=O)=O)cc3)c3ccc([N+](=O)[O-])cc3nc12,-20.8% (active)
19,COc1cc2c3c(cccc3c1)C(=O)N(CCN1CCCC1)C2=O,0.818% (active)
20,COc1cc(Cn2c(-c3ccccc3)cc3c2-c2oncc2CC3)cc(OC)c1,-3.31% (active)
